From PubChem BioAssay (NCATS)
Results filed as inconclusive are left out. The source made the active and inactive calls. Unless noted, calls come from the whole dose curve; as a rule, active = well fitted inhibition curve with a large enough effect; inconclusive = small, poorly fitted or top-dose-only effect; inactive = no such curve, though single readings can be large or run the other way.

System: not listed separately
Assay: AP1 Signaling Pathway (AID 357; active = well fitted curve in either direction with a large enough effect, not every such curve was filed as active;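 note: ME-180 reporter cells stimulated with EGF at its EC50 level; % is set by controls: 0 for no effect and ±100 for the full control effect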)
Settings: ME-180 AP-1-bla reporter, EGF-induced, beta-lactamase ratio, 5 h; at 7.69 µM (top of the series) unless noted
Summary of the method: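 In this screen, ME-180 cells in Opti-MEM with 0.5% dialyzed FBS received EC50 EGF and compound titrations for 5 h. AP-1 reporter beta-lactamase was detected via CCF4 ratio, giving AC50 for positive and negative modulators.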
In the case of `c1ccc(NN(Cc2cnccn2)c2ccccc2)cc1`, the activity change, negative = inhibition is reported as -14% (inactive). In the case of `COC(=O)c1cc(Br)c(=O)n(CCc2ccc(F)cc2)c1`, the activity change, negative = inhibition is reported as 4.29% [at 17.2 µM] (inactive). In the case of `NS(=O)(=O)c1ccc(N=Nc2c[nH]c(=O)c(O)c2)cc1`, the activity change, negative = inhibition is reported as 8.24% (inactive). With `COC(=O)c1cc(Br)c(=O)n(Cc2ccc3c(c2)OCO3)c1` the activity change, negative = inhibition was -2.94% [at 17.2 µM] (inactive). In the case of `Cc1ccc(SCc2nnc(N)s2)cc1`, the activity change, negative = inhibition is reported as 14.2% [at 17.2 µM] (inactive). For `CC(NC(=O)Nc1ccc(O)cc1)(C(F)(F)F)C(F)(F)F`, the activity change, negative = inhibition was 5.47% [at 17.2 µM] (inactive). For `O=C(O)CC1Sc2nc3ccccc3n2C1=O` (configuration not stated), the activity change, negative = inhibition was 12.1% [at 17.2 µM] (inactive).

System: not listed separately
Assay: NFAT Signaling Pathway (AID 444; active = well fitted curve in either direction with a large enough effect, not every such curve was filed as active;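 note: carbachol stimulus at about its EC50 of 1 µM final; % is set by controls: 0 for no effect and ±100 for the full control effect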)
Settings: Jurkat NFAT-bla M1, carbachol, beta-lactamase ratio, 5 h; at 7.69 µM (top of the series) unless noted
Summary of the method: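 Jurkat cells carrying an NFAT-driven β-lactamase reporter and co-transfected muscarinic M1 receptor were treated with compound plus carbachol (1 uM final, an EC50 level) for 5 h at 37 °C. CCF4 loading followed for 1 h at RT; 460/530 nm ratio gave %activity.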
In the case of `c1ccc(NN(Cc2cnccn2)c2ccccc2)cc1`, the activity change, negative = inhibition is reported as -17.6% (inactive). For `COC(=O)c1cc(Br)c(=O)n(CCc2ccc(F)cc2)c1`, the activity change, negative = inhibition was -12.1% [at 17.2 µM] (inactive). With `NS(=O)(=O)c1ccc(N=Nc2c[nH]c(=O)c(O)c2)cc1` the activity change, negative = inhibition was -22.1% (inactive). In the case of `COC(=O)c1cc(Br)c(=O)n(Cc2ccc3c(c2)OCO3)c1`, the activity change, negative = inhibition is reported as 2.18% [at 17.2 µM] (inactive). In the case of `Cc1ccc(SCc2nnc(N)s2)cc1`, the activity change, negative = inhibition is reported as -2.66% [at 17.2 µM] (inactive). In the case of `CC(NC(=O)Nc1ccc(O)cc1)(C(F)(F)F)C(F)(F)F`, the activity change, negative = inhibition is reported as 11.8% [at 17.2 µM] (inactive). For `O=C(O)CC1Sc2nc3ccccc3n2C1=O` (configuration not stated), the activity change, negative = inhibition was 6.71% [at 17.2 µM] (inactive).

System: not listed separately
Assay: Stat Signaling Pathway (AID 446; active = well fitted curve in either direction with a large enough effect, not every such curve was filed as active;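 note: ME-180 cervical cancer cells given 40 pM IL-6 alongside compound; SIE-controlled beta-lactamase reporter measured as 460/530 nm FRET emission ratio; % is set by controls: 0 for no effect and ±100 for the full control effect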)
Settings: ME-180 (cervical carcinoma) SIE beta-lactamase reporter, IL-6 stimulated, 5 h; series mostly up to 7.69 µM; activity, negative = inhibition: at the top concentration
Summary of the method: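 FRET read-out (405 nm excitation, 460/530 nm emission) of a beta-lactamase reporter under a STAT-inducible element in ME-180 cervical carcinoma cells. Cells with compound receive 40 pM IL-6 for 5 h. Values are normalised to AC90 stimulation and AC90 JAK-inhibitor controls.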
With `c1ccc(NN(Cc2cnccn2)c2ccccc2)cc1` the “activity, negative = inhibition” value was -3.8% (inactive). For `COC(=O)c1cc(Br)c(=O)n(CCc2ccc(F)cc2)c1`, the “activity, negative = inhibition” value was 2.5% [at 17.2 µM] (inactive). With `NS(=O)(=O)c1ccc(N=Nc2c[nH]c(=O)c(O)c2)cc1` the “activity, negative = inhibition” value was 3.86% (inactive). With `COC(=O)c1cc(Br)c(=O)n(Cc2ccc3c(c2)OCO3)c1` the “activity, negative = inhibition” value was -3.91% [at 17.2 µM] (inactive). For `Cc1ccc(SCc2nnc(N)s2)cc1`, the “activity, negative = inhibition” value was 10.8% [at 17.2 µM] (inactive). With `CC(NC(=O)Nc1ccc(O)cc1)(C(F)(F)F)C(F)(F)F` the “activity, negative = inhibition” value was 3.23% [at 17.2 µM] (inactive). For `O=C(O)CC1Sc2nc3ccccc3n2C1=O` (configuration not stated), the “activity, negative = inhibition” value was -3.01% [at 17.2 µM] (inactive).

Biological target: Glucocorticoid receptor (Homo sapiens) (UniProt P04150)
Sequence (P04150 whole entry, looked up): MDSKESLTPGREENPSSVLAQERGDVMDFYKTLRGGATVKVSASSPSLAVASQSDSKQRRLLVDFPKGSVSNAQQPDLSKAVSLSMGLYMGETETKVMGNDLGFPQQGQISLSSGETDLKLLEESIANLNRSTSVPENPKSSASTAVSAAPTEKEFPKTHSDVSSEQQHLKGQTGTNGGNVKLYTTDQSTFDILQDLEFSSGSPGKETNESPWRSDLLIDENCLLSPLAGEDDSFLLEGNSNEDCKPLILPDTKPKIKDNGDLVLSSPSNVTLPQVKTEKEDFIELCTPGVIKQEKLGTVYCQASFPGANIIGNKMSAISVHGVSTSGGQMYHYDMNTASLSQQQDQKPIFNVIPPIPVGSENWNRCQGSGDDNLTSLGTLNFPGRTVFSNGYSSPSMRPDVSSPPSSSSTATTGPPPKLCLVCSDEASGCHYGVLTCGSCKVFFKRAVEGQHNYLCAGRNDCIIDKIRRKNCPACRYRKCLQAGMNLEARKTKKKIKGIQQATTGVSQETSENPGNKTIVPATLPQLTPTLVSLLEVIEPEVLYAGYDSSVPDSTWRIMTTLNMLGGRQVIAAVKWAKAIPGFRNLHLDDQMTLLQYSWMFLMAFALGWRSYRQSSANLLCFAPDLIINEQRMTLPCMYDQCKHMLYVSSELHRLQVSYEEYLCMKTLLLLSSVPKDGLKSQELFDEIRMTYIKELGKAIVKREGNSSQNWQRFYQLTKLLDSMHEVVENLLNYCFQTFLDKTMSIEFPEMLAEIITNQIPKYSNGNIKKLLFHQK
Assay: GR-GFP Redistribution (AID 450;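 active = compounds whose dose series gives a full or clear partial fitted curve of increased nuclear translocation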; note: potency is the fitted concentration of half-maximal effect)
Settings: U2OS GR-GFP nuclear translocation, laser cytometry, 2 h
In the case of `c1ccc(NN(Cc2cnccn2)c2ccccc2)cc1`, the Potency is reported as > 46 µM (inactive). In the case of `COC(=O)c1cc(Br)c(=O)n(CCc2ccc(F)cc2)c1`, the Potency is reported as > 20.6 µM (inactive). For `NS(=O)(=O)c1ccc(N=Nc2c[nH]c(=O)c(O)c2)cc1`, the Potency was > 46 µM (inactive). For `COC(=O)c1cc(Br)c(=O)n(Cc2ccc3c(c2)OCO3)c1`, the Potency was > 20.6 µM (inactive). With `CC(NC(=O)Nc1ccc(O)cc1)(C(F)(F)F)C(F)(F)F` the Potency was > 20.6 µM (inactive). With `O=C(O)CC1Sc2nc3ccccc3n2C1=O` (configuration not stated) the Potency was > 20.6 µM (inactive).

Biological target: Rap guanine nucleotide exchange factor 3 (Homo sapiens) (UniProt O95398)
Sequence (O95398 whole entry, looked up): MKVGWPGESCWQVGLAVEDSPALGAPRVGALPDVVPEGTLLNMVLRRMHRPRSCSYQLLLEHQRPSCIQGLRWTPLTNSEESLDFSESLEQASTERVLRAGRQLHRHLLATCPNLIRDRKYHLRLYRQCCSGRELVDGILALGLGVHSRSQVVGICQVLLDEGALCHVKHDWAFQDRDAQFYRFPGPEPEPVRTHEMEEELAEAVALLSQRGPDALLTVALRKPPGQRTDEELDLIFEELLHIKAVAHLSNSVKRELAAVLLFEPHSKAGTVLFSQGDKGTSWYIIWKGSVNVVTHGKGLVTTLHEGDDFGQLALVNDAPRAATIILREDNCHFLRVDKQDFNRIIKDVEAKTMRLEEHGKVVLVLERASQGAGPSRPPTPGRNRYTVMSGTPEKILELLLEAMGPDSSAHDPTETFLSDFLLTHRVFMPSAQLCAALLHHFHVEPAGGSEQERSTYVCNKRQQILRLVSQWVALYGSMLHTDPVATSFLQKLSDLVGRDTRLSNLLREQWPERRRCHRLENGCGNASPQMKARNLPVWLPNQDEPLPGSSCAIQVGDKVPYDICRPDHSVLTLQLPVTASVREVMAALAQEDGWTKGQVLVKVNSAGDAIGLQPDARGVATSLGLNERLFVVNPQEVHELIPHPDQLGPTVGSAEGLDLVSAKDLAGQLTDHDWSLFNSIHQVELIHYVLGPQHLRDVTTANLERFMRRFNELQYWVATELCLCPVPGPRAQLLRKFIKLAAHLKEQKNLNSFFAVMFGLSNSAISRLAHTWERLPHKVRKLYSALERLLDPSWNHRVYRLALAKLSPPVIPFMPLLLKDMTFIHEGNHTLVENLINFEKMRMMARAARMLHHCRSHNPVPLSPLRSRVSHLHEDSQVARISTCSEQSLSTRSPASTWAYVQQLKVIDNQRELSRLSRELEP
Assay: Confirmatory qHTS for antagonist of cAMP-regulated guanine nucleotide exchange factor 3 (EPAC1) (AID 1645880); note: nearly all actives have a fitted effect of over 55% in size; note: potency is the fitted concentration of half-maximal effect;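 for activity, negative = inhibition: plate controls were DMSO only for no effect and full effect of the ATA control for full effect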
Settings: EPAC1 Rap1B-BODIPY-GDP exchange, fluorescence; activity, negative = inhibition: at 115 µM (top of the series)
Summary of the method: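 Released BODIPY-GDP fluoresces less than Rap1-bound BODIPY-GDP; the signal is followed at 480/540 nm at 5-min intervals over 30 min, after 5 min at room temperature. Reactions contain 100 nM EPAC1, 250 nM RAP1B-BODIPY-GDP and 50 uM GDP; results are normalized to ATA and DMSO.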
In the case of `CCc1nnc(NC(=O)c2ccc(-c3cccc(C(F)(F)F)c3)o2)s1`, the “activity, negative = inhibition” value is reported as -15.7% (inactive). With `CCc1ccc(NC(=O)COC(=O)CCC2CCCC2)cc1` the “activity, negative = inhibition” value was -16.7% (inactive). In the case of `O=S(=O)(N/N=C/c1cccnc1)c1ccc(Cl)c(Cl)c1`, the “activity, negative = inhibition” value is reported as -20% (inactive). In the case of `Cc1ccc(NC(=O)Cn2nnc(-c3nc(-c4ccncc4)no3)c2N)c(C)c1`, the “activity, negative = inhibition” value is reported as -18% (inactive). With `Cn1cc([C@]2(O)C(=O)Nc3c(F)cccc32)c2ccccc21` the “activity, negative = inhibition” value was -23.1% (inactive). In the case of `c1ccc(NN(Cc2cnccn2)c2ccccc2)cc1`, the “activity, negative = inhibition” value is reported as -22.5% (inactive). For `C=CCOc1ccc(C2N3CC4(CC)CN2CC(CC)(C3)C4=O)cc1` (configuration not stated), the “activity, negative = inhibition” value was -13.5% (inactive). With `COc1ccc(C2c3ccsc3CCN2C(C)=O)cc1` (configuration not stated) the “activity, negative = inhibition” value was -14.9% (inactive). With `O=S(=O)(NCC1(N2CCOCC2)CCCCC1)c1ccc(Cl)cc1C(F)(F)F` the “activity, negative = inhibition” value was -20.9% (inactive). For `COC(=O)c1cc(Br)c(=O)n(CCc2ccc(F)cc2)c1`, the “activity, negative = inhibition” value was -12.8% (inactive). In the case of `COc1cc(NS(=O)(=O)c2cc3[nH]c(=O)c(=O)[nH]c3cc2C)cc(OC)c1OC`, the “activity, negative = inhibition” value is reported as -19.4% (inactive). With `CSc1ccc(CC2C(=O)Nc3ccccc32)cc1` (configuration not stated) the “activity, negative = inhibition” value was -10.2% (inactive). With `COc1c(O)cc2oc(-c3ccc(O)c(O)c3)cc(=O)c2c1O` the Potency was 10.7 µM (active). With `COc1cccc(-n2ccn(CC(=O)NCc3ccc(C)cc3)c(=O)c2=O)c1` the “activity, negative = inhibition” value was -14.2% (inactive). In the case of `COc1cccc(-c2nc(SCC(=O)Nc3nc(-c4ccccc4)c(C)s3)[nH]c(=O)c2C#N)c1`, the Potency is reported as 75.7 µM (active). With `Cc1ccccc1N=C(c1ccccc1)C1C(=O)c2ccccc2C1=O` the “activity, negative = inhibition” value was -10.9% (inactive). In the case of `CCOc1cc(/C=C2\SC(=S)N(NS(=O)(=O)c3ccc(C)cc3)C2=O)ccc1O`, the Potency is reported as 19 µM (active). For `NS(=O)(=O)c1ccc(N=Nc2c[nH]c(=O)c(O)c2)cc1`, the Potency was 42.6 µM (active). For `Cc1[nH]n(-c2ncc(-c3ccccc3)s2)c(=O)c1C(c1ccc(Br)cc1)C(C#N)C#N` (configuration not stated), the Potency was 12.6 µM (active). With `COC(=O)c1cc(Br)c(=O)n(Cc2ccc3c(c2)OCO3)c1` the “activity, negative = inhibition” value was -19.6% (inactive). For `CCN(CC)c1nc2ccccc2n(Cc2cccc(OC)c2)c1=O`, the “activity, negative = inhibition” value was -15.9% (inactive). In the case of `Cc1cccn2cc(CCNC(=O)c3ccco3)nc12`, the “activity, negative = inhibition” value is reported as -19% (inactive). In the case of `COCCCn1c(=N)c(C(=O)NCc2cccnc2)cc2c(=O)n3cccc(C)c3nc21`, the “activity, negative = inhibition” value is reported as -22.8% (inactive). In the case of `O=C(Nc1nc2ccc(Cl)cc2s1)C1CCCO1` (configuration not stated), the “activity, negative = inhibition” value is reported as -17.2% (inactive). With `O=C(COc1ccccc1[N+](=O)[O-])Nc1cccc(C(=O)Nc2ccccc2C(=O)O)c1` the Potency was 23.9 µM (active). With `CC[C@]12c3[nH]c4cc(-c5ccco5)ccc4c3CCN1C(=O)[C@@H](CC(=O)NCCCOC)C[C@@H]2C(=O)N1CCN(C(=O)C2CC2)CC1` the “activity, negative = inhibition” value was -21.4% (inactive). For `O=C(/C=C/c1ccc(O)c(O)c1)O[C@@H]1C[C@](O)(C(=O)O)C[C@@H](O)[C@H]1O`, the “activity, negative = inhibition” value was -8.05% (inactive). With `Cc1ccc(SCc2nnc(N)s2)cc1` the “activity, negative = inhibition” value was -5.98% (inactive). With `O=C(NCCc1ccccc1)c1ccc2c(=O)[nH]c3c(C(=O)NCC4CCCO4)sc(=S)n3c2c1` (configuration not stated) the Potency was 75.7 µM (active). With `O=C(Nc1ccccc1C(=O)O)c1cccc(S(=O)(=O)Nc2ccc(Br)cc2)c1` the Potency was 75.7 µM (active). For `O=C(CSc1nccn1C1CCCC1)Nc1cc(C(F)(F)F)ccc1Cl`, the “activity, negative = inhibition” value was -44.9% (inactive). With `NC(=O)c1ccsc1NC(=O)CS(=O)(=O)c1ccc(F)cc1` the “activity, negative = inhibition” value was -8.88% (inactive). In the case of `O=C(O)c1ccc(/C=N/NC(=O)c2ccc(CN3c4cccc5cccc(c45)S3(=O)=O)cc2)cc1`, the Potency is reported as 44.7 µM (active). For `COc1ccc(NC(=O)CCCSc2nc(-c3ccco3)cc(C(F)(F)F)n2)cc1`, the “activity, negative = inhibition” value was -42.6% (inactive). With `Cc1ccc(C(=O)/C=C/c2cc(Br)cc(Br)c2O)o1` the Potency was 26.9 µM (active). For `Cc1ccc(/C(O)=C2/C(=O)C(=O)OC2c2ccc(Cl)cc2)cc1` (configuration not stated), the Potency was 39.8 µM (active). With `COc1cccc(OC)c1C(=O)NC(=S)NNC(=O)[C@H]1C[C@@H]1c1ccccc1` the “activity, negative = inhibition” value was -22.7% (inactive). In the case of `CC(NC(=O)Nc1ccc(O)cc1)(C(F)(F)F)C(F)(F)F`, the “activity, negative = inhibition” value is reported as -17.3% (inactive). For `O=C(O)CC1Sc2nc3ccccc3n2C1=O` (configuration not stated), the “activity, negative = inhibition” value was -14.3% (inactive). For `CCCc1nc2ccccc2c(=O)n1/N=C/c1ccc(O)c(O)c1`, the “activity, negative = inhibition” value was -29.9% (inactive).
